21 compounds from PubChem BioAssay (NCI) can be followed below.

Test [1] is described as follows: NCI Yeast Anticancer Drug Screen. Data for the rad50 strain (AID 155).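 Note: 0% = growth of vehicle-only cultures of the same strain.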 As to conditions: S. cerevisiae rad50 strain growth inhibition; at 50.0 µM; active compounds read high. The method, boiled down:
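DNA repair mutant yeast, compound exposure, growth read-out; inhibition is taken relative to vehicle.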

The nature of test [2]: NCI Yeast Anticancer Drug Screen. Data for the mec2-1 strain (AID 157). To be noted: S. cerevisiae mec2-1 strain, at 50.0 µM, active compounds read high. The method, boiled down: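 Using mec2-1 yeast: add compound, measure growth, express inhibition versus vehicle-treated cultures.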
Test [3] is described as follows: NCI Yeast Anticancer Drug Screen. Data for the sgs1 mgt1 strain (AID 161).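 Note: 0% = growth of cultures given vehicle only.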 To be noted: S. cerevisiae sgs1 mgt1 strain, at 50.0 µM, active compounds read high. The procedure, abridged: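 Yeast cells carrying a defined DNA-repair defect were exposed to test compounds. Growth inhibition was measured relative to vehicle-treated controls.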
Test [4] can be described thus: NCI Yeast Anticancer Drug Screen. Data for the cln2 rad14 strain (AID 165).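 Note: 0% = growth equal to vehicle treated cultures.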 As to conditions: S. cerevisiae cln2 rad14 strain, at 50.0 µM, active compounds read high. The procedure, abridged:
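Yeast strain cln2 rad14, bearing defects in cell cycle control and DNA repair, serves as the test system; values reflect growth inhibition compared with vehicle.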

Test [5] in a line: NCI Yeast Anticancer Drug Screen. Data for the bub3 strain (AID 167). As to conditions: S. cerevisiae bub3 mutant strain, at 50.0 µM, active compounds read high. The method, boiled down: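 In this screen, a yeast mutant lacking normal mitotic checkpoint function is challenged with compound. Relative growth versus vehicle gives the inhibition value.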
A short description of test [6]: NCI Yeast Anticancer Drug Screen. Data for the mlh1 rad18 strain (AID 175). To be noted: S. cerevisiae mlh1 rad18 strain growth inhibition; at 50.0 µM; active compounds read high. The procedure, abridged:
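Steps: expose repair-defective yeast to compound; measure growth; express inhibition against vehicle-treated controls.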

The panel holds about 79,000 compounds, 15% with a hit somewhere; the sample as a whole holds those more often. Unmarked numbers belong to inactive results. Active and inactive are the calls of the source. Cut-off read from the data, not from the text of the source: active = growth inhibition above about 70%; inactive = the rest.

As for `CCN(CC)C(=O)C1CCNCC1`, the growth inhibition in test [1] is -12.3%; in test [2] it was -14.4%; in test [3], -2%; in test [4], -27.2%; in test [5], 9.85%; in test [6], -7.75%.

For the compound `O=C(Nc1cccc2ccccc12)c1ccccc1F`, the growth inhibition in test [1] is -1.35%; in test [2] it was 16.8%; in test [3], 14.9%; in test [4], -2.15%; in test [5], 21.1%; in test [6], 11.8%.

`Nc1cc(Cc2ccccc2)ccc1O`: the growth inhibition is 42.5% in test [1]; 25.8% in test [2]; 58.8% in test [3]; 18.8% in test [4]; 31.2% in test [5]; 46.7% in test [6].

Take `CCC(C)C(C)(O)CC` (stereo unspecified): the growth inhibition in test [1] was -2.6%; in test [2], -28.9%; in test [3] it was -21.8%; in test [4] it was 4.1%; in test [5], -8.8%; in test [6] it was -4.8%.

Regarding `N#C/C(=C\c1ccccc1Cl)C(N)=S`, the growth inhibition is 10.6% in test [1]; 11.2% in test [2]; 1.15% in test [3]; 8% in test [4]; -27.4% in test [5]; 6.05% in test [6].

Turning to `NNC(=O)N/N=C1\C(=O)N(c2ccc(Cl)c(Cl)c2)C(=O)C(=O)C1c1nc2ccccc2s1` (stereo unspecified), the growth inhibition is 41.4% in test [1]; 5.95% in test [2]; 26.9% in test [3]; 13.3% in test [4]; 0% in test [5]; 26.4% in test [6].

Take `CC(=O)OCC(=O)C1(O)CCC2C3CCC4CC(=O)CCC4(C)C3C(=O)CC21C` (stereo unspecified): the growth inhibition in test [1] is -3.65%; in test [2], -5.65%; in test [3] it was -11.8%; in test [4], 20.2%; in test [5], 3.7%; in test [6] it was 9.4%.

Take `CC/C(Cl)=N\OC(=O)Nc1ccccc1OC(F)(F)F`: the growth inhibition is -24.1% in test [1]; -15.4% in test [2]; 87.2% (active) in test [3]; -13.6% in test [4]; 18.6% in test [5]; -89.6% in test [6].

Consider `CC(C)(C)C(=O)C(c1ccc(-c2cscn2)cc1)c1ccc(-c2cscn2)cc1`, for which the growth inhibition in test [1] is -2%; in test [2], -2.8%; in test [3], -1.1%; in test [4], 1.3%; in test [5], -5.3%; in test [6] it was -22.2%.

Take `ClCCCCC(Cl)(Cl)Cl`: the growth inhibition in test [1] is 27.9%; in test [2], 27.6%; in test [3], 10.4%; in test [4] it was -16.3%; in test [5], 21.9%; in test [6] it was 23.3%.

With `Cc1ccc2c(O)c3c(cc2c1O)C(=O)c1ccccc1C3=O`, the growth inhibition in test [1] is 30.2%; in test [2], 0.75%; in test [3] it was 20.4%; in test [4], 21.3%; in test [5], -0.85%; in test [6] it was 31.2%.

With `CC(C)c1cccc(C(C)C)c1NC(=O)OC1CCCCC1C` (stereo unspecified), the growth inhibition in test [1] is -21.1%; in test [2] it was -17.6%; in test [3] it was 7%; in test [4], -1.95%; in test [5], -4.65%; in test [6], -6.4%.

Turning to `N#CC1(C#N)CC1c1ccccc1` (stereo unspecified), the growth inhibition in test [1] was 8.55%; in test [2] it was 10.7%; in test [3], 6.75%; in test [4] it was -6.1%; in test [5], -2.9%; in test [6], 29.3%.

In the case of `COC(=O)C(O)CC1=CC[C@@H]2CC=C[C@H]12` (stereo partly specified), the growth inhibition in test [1] is 27.7%; in test [2], 1.7%; in test [3], 13.7%; in test [4] it was 3.7%; in test [5] it was 27.5%; in test [6] it was -7.65%.

`O=C(Nc1cccc(Cc2cccc(NC(=O)c3ccccc3)c2)c1)c1ccccc1`: the growth inhibition in test [1] is 5.65%; in test [2], -1.9%; in test [3], -11.9%; in test [4] it was -41.1%; in test [5] it was -2.35%; in test [6] it was -0.35%.

In the case of `CC(C)(C)NC(=O)NCc1cccc(Cl)c1`, the growth inhibition in test [1] is 0.25%; in test [2], -19.6%; in test [3], -4.15%; in test [4] it was -36.1%; in test [5] it was -3%; in test [6] it was -3.25%.

As to `O=C1c2cccc(O)c2C(=O)c2c(OC3OC(CO)C(OC4OC(CO)C(O)C(O)C4O)C(O)C3O)cccc21` (stereo unspecified), the growth inhibition in test [1] was 94.2% (active); in test [2] it was 36.2%; in test [3], 32.5%; in test [4], -5.55%; in test [5], 4.15%; in test [6], 31.4%.

In the case of `Cc1cn(C2CC(O)C(O)C(C)O2)c(=O)[nH]c1=O` (stereo unspecified), the growth inhibition in test [1] was 22.2%; in test [2], 6.15%; in test [3], 24.6%; in test [4], 5.8%; in test [5] it was 12.2%; in test [6], 25.4%.

On to `Clc1ccccc1-c1c2ccccc2cc2ccc3ccccc3c12`, for which the growth inhibition in test [1] is -6.75%; in test [2], -11.6%; in test [3] it was -3.85%; in test [4], -39.5%; in test [5], 18.9%; in test [6], -12.4%.

For `CCCc1c(C)[nH]c2ccccc12`, the growth inhibition in test [1] is 15.1%; in test [2], -33.3%; in test [3], 5.7%; in test [4], 24.8%; in test [5] it was -16.9%; in test [6], 9%.

For `CCCCCC1OC1CC1OC1CCCCCCCC(=O)O` (stereo unspecified), the growth inhibition in test [1] is -5.5%; in test [2], -21.1%; in test [3] it was -3.85%; in test [4], -14.8%; in test [5], -12.8%; in test [6] it was -13.4%.
